Assay results taken from ChEMBL document CHEMBL1201862, “PubChem BioAssay data set” (2004).
Screen size: about 400,000 compounds; about 2,100 (0.53%) were called active. Roughly 14% stayed inconclusive and do not appear here. The rule behind the calls is not given here. The entries come from a sample that favours actives as a whole.

The compounds below were run against Ataxin-2 (Homo sapiens) (UniProt Q99700) (assay: qHTS for Inhibitors of ATXN expression.).
Type: functional

Ataxin-2 (Homo sapiens), sequence (Q99700 whole entry): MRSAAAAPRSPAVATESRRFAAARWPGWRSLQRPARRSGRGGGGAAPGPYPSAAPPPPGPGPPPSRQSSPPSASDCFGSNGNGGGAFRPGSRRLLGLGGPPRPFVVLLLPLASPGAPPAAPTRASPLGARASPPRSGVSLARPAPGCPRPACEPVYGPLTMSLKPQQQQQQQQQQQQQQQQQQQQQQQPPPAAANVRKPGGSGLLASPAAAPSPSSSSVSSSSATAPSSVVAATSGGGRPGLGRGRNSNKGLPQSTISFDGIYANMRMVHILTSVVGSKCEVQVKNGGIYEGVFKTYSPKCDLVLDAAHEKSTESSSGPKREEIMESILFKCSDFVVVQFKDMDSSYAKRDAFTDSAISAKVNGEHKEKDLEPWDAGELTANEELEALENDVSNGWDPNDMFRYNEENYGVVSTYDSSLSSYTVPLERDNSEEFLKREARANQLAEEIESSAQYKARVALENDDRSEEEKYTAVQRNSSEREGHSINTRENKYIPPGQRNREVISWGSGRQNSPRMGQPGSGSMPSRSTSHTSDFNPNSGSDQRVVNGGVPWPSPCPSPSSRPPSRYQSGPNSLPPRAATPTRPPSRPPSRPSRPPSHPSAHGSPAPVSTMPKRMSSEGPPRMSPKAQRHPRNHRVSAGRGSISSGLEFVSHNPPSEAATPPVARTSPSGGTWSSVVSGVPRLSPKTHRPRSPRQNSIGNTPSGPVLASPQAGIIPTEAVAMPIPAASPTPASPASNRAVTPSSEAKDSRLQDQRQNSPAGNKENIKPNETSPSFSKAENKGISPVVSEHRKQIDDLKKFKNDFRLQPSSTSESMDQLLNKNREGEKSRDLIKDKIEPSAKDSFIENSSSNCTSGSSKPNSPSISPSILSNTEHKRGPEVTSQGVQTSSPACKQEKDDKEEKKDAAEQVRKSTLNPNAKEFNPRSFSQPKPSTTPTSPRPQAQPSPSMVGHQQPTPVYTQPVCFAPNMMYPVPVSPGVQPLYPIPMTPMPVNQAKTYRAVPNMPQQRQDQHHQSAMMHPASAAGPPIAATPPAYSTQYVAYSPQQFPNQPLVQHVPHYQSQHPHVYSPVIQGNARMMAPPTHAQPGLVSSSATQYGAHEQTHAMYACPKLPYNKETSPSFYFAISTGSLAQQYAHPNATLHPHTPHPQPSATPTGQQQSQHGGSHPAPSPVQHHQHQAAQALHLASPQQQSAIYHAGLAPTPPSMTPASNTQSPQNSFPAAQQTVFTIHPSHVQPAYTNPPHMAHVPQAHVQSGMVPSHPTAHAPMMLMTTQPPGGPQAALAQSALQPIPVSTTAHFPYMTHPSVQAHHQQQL

| Structure (SMILES) | Potency |
| --- | --- |
| Nc1ccc2nn(-c3ccc(F)cc3)nc2c1 | inactive |
| Cc1c(Cl)cccc1NC(=O)CNC(=O)CCS(=O)(=O)c1ccc(F)cc1 | inactive |
| Cc1nn(Cc2ccccc2)c(C)c1/C=N/NC(=O)CNc1cccc(C(F)(F)F)c1 | inactive |
| CCC(CC)c1nnc(NC(=O)CSCc2c(C)noc2C)s1 | inactive |
| COc1ccc2nc(NN=C3C(=O)CC(C)(C)CC3=O)sc2c1 | 33.6 µM (active) |
| CCOC(=O)N1CCC(NS(=O)(=O)c2ccc(C)cc2)CC1 | inactive |
| O=[N+]([O-])c1ccc(Nc2nc(N3CCOCC3)nc(N3CCOCC3)n2)cc1 | inactive |
| Cc1ccccc1C(=O)NCCCNC(=O)c1ccco1 | inactive |
| c1ccc2c3c(c(CN4CCCC4)cc2c1)COC3 | inactive |
| Fc1ccc(NC(S)=Nc2nccs2)cc1 | inactive |
| Cc1ccc2nc(N(CCCN(C)C)C(=O)c3ccc4c(c3)CCCC4)sc2c1 | 39.8 µM (active) |
| CCn1c(=O)c(C(=O)NCc2ccc3c(c2)OCO3)c(O)c2ccccc21 | inactive |
| CCOC(=O)Cc1c(C)nc2c(-c3ccc(Cl)cc3)c(C)nn2c1C | inactive |
| COc1cc(Br)cc(/C=N/NC(=O)Cc2ccccc2)c1O | inactive |
| Cc1c(C(=O)Nc2ccc3c(c2)OCCO3)sc2nc(-c3ccccc3)cn12 | 39.8 µM (active) |
| CC1=C(C)C(C)=C(C#N)C(=C(C#N)C#N)N1 | inactive |
| Nc1cccc2c1C(=O)N(Cc1cccc(Cl)c1)C2=O | inactive |
| Cc1ccc(CNC(=O)C2CCN(c3nnc(N4CCCC4=O)s3)CC2)cc1 | inactive |
| COc1cccc(NC=C2C(=O)CCCC2=O)c1 | inactive |
| CCOC(=O)N1CCC(NC(=O)c2cc(C(=O)Nc3ccc(F)cc3F)ccc2CO)CC1 | inactive |
| Cc1ccc(-n2c(C)cc(C(=O)COc3cccnc3[N+](=O)[O-])c2C)cc1 | inactive |
| CCC(=O)Oc1ccc2c(C)c(Cl)c(=O)oc2c1 | inactive |

| Structure (SMILES) | Potency |
| --- | --- |
| CCN(CC)c1ccc(/C=C/c2cc(-c3ccccc3)c3ccccc3n2)cc1 | inactive |
| CCN(C(=O)C(C)N1C(=O)/C(=C/c2ccco2)SC1=S)C1CCS(=O)(=O)C1 (stereo not given) | 28.2 µM (active) |
| Cc1ccc(S(=O)(=O)[N-]c2nc3ccccc3nc2-[n+]2ccn(Cc3ccccc3)c2)cc1 | inactive |
| COc1ccc(Cl)cc1NC(=O)N1CCN(c2ccccc2OC)CC1 | inactive |
| CCn1c(O)c(N=NC(S)=NCC2CCCO2)c2ccccc21 (stereo not given) | 8.91 µM (active) |
| Cc1cccc2cc3c(N)c(C(=O)N4CCc5ccccc54)sc3nc12 | inactive |
| Oc1c(Br)cc(/C=N/Nc2ccc(Cl)nn2)cc1Br | inactive |
| CCOc1ccc(-c2c(=O)n(OCc3nc4ccccc4[nH]3)c3ccccc3[n+]2[O-])cc1 | inactive |
| COc1ccc(NS(=O)(=O)c2cccc(C(=O)NN=C(C)c3ccco3)c2)cc1 | inactive |
| O=C(CSc1nnc(NC(=O)c2ccccc2[N+](=O)[O-])s1)NC1CCCC1 | inactive |
| O=C(N/N=C/c1ccc2nccnc2c1)c1ccc(Br)cc1 | inactive |
| O=C1C(Br)=C(c2ccccc2)C(c2ccccc2)=C1c1ccccc1 | 39.8 µM (active) |
| Cc1ccc(N2C(=O)/C(=C/Nn3cnnc3)c3ccccc3C2=O)cc1 | inactive |
| CC(C)CCN1C(=O)C2(OCCCO2)c2cc(Cl)ccc21 | inactive |
| CCOc1cc(CNc2ccc(O)cc2)cc(Br)c1OCc1ccccc1 | 20 µM (active) |
| COc1cccc2[nH]c3c(O)ncnc3c12 | inactive |
| COc1ccc(C2=NN(c3ccccc3)C(c3cn(CCC(=O)O)nc3-c3ccccc3)C2)cc1 (stereo not given) | inactive |
| CC[n+]1c(/C=C2/C=C(C)CC(C)(C)C2)sc2ccc(OC)cc21 | 39.8 µM (active) |
| Nc1c(C(=O)N2CCCC2)sc2nc(-c3ccccc3)ccc12 | inactive |
| O=C(NCc1cccnc1)/C(=C\c1ccc(-c2cccc(Cl)c2)o1)S(=O)(=O)c1ccccc1 | 31.6 µM (active) |
| NC(=O)C1(N2CCCCC2)CCN(C(=O)c2cc(COc3c(F)cccc3F)on2)CC1 | inactive |
| CN(CCC#N)C(=O)COC(=O)c1ccccc1C(=O)c1ccc(Cl)c([N+](=O)[O-])c1 | 29.9 µM (active) |

| Structure (SMILES) | Potency |
| --- | --- |
| Cc1ccc(/C=C2/SC(=S)N(CCC(=O)N3CCN(C)CC3)C2=O)cc1 | 11.9 µM (active) |
| CCOC(=O)C1=C(Nc2ccccc2)S/C(=C\c2ccc(OCC(=O)O)c(OCC)c2)C1=O | inactive |
| C(=Cc1c[nH]c2ccccc12)c1ccc2ccccc2n1 | inactive |
| CC(CCc1ccccc1)NC(=O)C1CCC1 (stereo not given) | inactive |
| COc1cccc(-c2[nH]c(C(=O)NCC3CCCO3)cc3c4ccccc4nc2-3)c1 (stereo not given) | 17.8 µM (active) |
| Cc1c(C#N)c(NC(=O)CCl)n(Cc2cccs2)c1C | 11.2 µM (active) |
| O=c1c2ccccc2[nH]c2ccc(O)cc12 | inactive |
| CC(C)(C)C(=O)/C(=C/c1ccncc1)n1cncn1 | 20 µM (active) |
| Cn1c(=O)c2c(nc(Sc3ncnn3CC(=O)N3CCOCC3)n2C)n(C)c1=O | inactive |
| COc1ccc(C2Nc3cc(OC)ccc3-n3cccc32)cc1 (stereo not given) | inactive |
| O=C1OCCN=C1/C=C(\O)c1ccc(Cl)cc1 | inactive |
| COc1cccc(C(=O)Oc2ccc3ccc(=O)oc3c2)c1 | inactive |
| CN(C)CCCN1C(=O)c2cccc3c([N+](=O)[O-])ccc(c23)C1=O | inactive |
| CCCNC(=O)c1ccc2c(O)c(O)c(-c3ccc(C)cc3)nc2c1 | inactive |
| CC(=O)N(Cc1ccccn1)Cc1ccco1 | inactive |
| C#CCOCCOCCOCCNc1nc(N2CCN(C(=O)CCCCCCCCCCNC(=O)[C@H](CCCCN)n3cc(C)nn3)CC2)nc(N2CCN(C(=O)CCCCCCCCCCNC(=O)[C@H](CO)n3cc(CCCSC)nn3)CC2)n1 | 31.6 µM (active) |
| NC[C@H](Cc1ccccc1)NCCc1cc(C(F)(F)F)cc(C(F)(F)F)c1 | 39.8 µM (active) |
| CC(C)(C)NC(=O)C(c1ccc(-c2ccccc2)cc1)N(C[C@H]1CC[C@@H]([C@@H]2CC[C@H](CO)O2)O1)C(=O)c1cccc(Cl)c1 (stereo not given in full) | 31.6 µM (active) |
| CCOc1cc(/C=N/Nc2nc(-c3cccc(S(=O)(=O)N4CCCC4)c3)cs2)ccc1O | 25.1 µM (active) |
| CCOc1ccc(S(=O)(=O)Nc2cc(S(=O)(=O)N3CCOCC3)ccc2OC)cc1 | inactive |
| O=C(NCCC1=CCCCC1)C1CCC(CNc2nc(S)nc3ccccc23)CC1 (stereo not given) | 23.8 µM (active) |
